{"source": "PubChem BioAssay AID1159580", "about": "(chemical genetic matrix, 2015)", "experiment": "chemical genetic growth profiling, strain panel (AID 1159580);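 further: tested at 20 µM; growth read once vehicle control cultures reached saturation at 30 °C; 1 = growth at the plate median or of vehicle wells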", "details": "S. cerevisiae deletion strains, growth OD", "key": {"[1]": {"details": "locus YDL101C, strain DUN1, stronger effect = lower value"}, "[2]": {"details": "locus YHR030C, strain SLT2, stronger effect = lower value"}}, "note": "Hit rate of the full screen: of about 5,500 compounds, about 2,000 (36%) were called active. Inconclusive results (about 18%) are left out. The list shows a part of the results. Values without a mark were called inactive. No stated cut-off is given here; in the data, active means normalized growth mostly below about 0.91 (no sharp cut-off); inconclusive means no clear call, values can overlap the other calls; inactive means mostly above about 0.92.", "data": [{"smiles": "Cc1ccc(Sc2ncccc2C(=O)NCC(=O)O)cc1", "values": [{"measurement": "normalized growth", "setting": "locus YAL013W, strain DEP1, stronger effect = lower value", "value": 1.03}, {"measurement": "normalized growth", "setting": "locus YBR229C, strain ROT2, stronger effect = lower value", "value": 1.02}, {"measurement": "normalized growth", "setting": "[1]", "value": 1.04}, {"measurement": "normalized growth", "setting": "locus YDL134C, strain PPH21, stronger effect = lower value", "value": 0.999}, {"measurement": "normalized growth", "setting": "locus YDR150W, strain NUM1, stronger effect = lower value", "value": 1.03}, {"measurement": "normalized growth", "setting": "locus YEL061C, strain CIN8, stronger effect = lower value", "value": 1.01}, {"measurement": "normalized growth", "setting": "locus YGR078C, strain PAC10, stronger effect = lower value", "value": 1.04}, {"measurement": "normalized growth", "setting": "[2]", "value": 1.06}, {"measurement": "normalized growth", "setting": "locus YHR087W, strain rtc3, stronger effect = lower value", "value": 0.994}, {"measurement": "normalized growth", "setting": "locus YJR043C, strain POL32, stronger effect = lower value", "value": 0.962}, {"measurement": "normalized growth", "setting": "locus YJR075W, strain HOC1, stronger effect = lower value", "value": 1.02}, {"measurement": "normalized growth", "setting": "locus YLR039C, strain RIC1, stronger effect = lower value", "value": 1}, {"measurement": "normalized growth", "setting": "locus YLR058C, strain SHM2 (second series), stronger effect = lower value", "value": 1.02}, {"measurement": "normalized growth", "setting": "locus YLR085C, strain ARP6, stronger effect = lower value", "value": 1.02}, {"measurement": "normalized growth", "setting": "locus YLR262C, strain YPT6, stronger effect = lower value", "value": 1.01}, {"measurement": "normalized growth", "setting": "locus YML094W, strain GIM5, stronger effect = lower value", "value": 0.992}, {"measurement": "normalized growth", "setting": "locus YMR219W, strain ESC1, stronger effect = lower value", "value": 1.01}, {"measurement": "normalized growth", "setting": "locus YMR263W, strain SAP30, stronger effect = lower value", "value": 1.02}, {"measurement": "normalized growth", "setting": "locus YNL153C, strain GIM3, stronger effect = lower value", "value": 1.03}, {"measurement": "normalized growth", "setting": "locus YNL298W, strain CLA4 (second series), stronger effect = lower value", "value": 1.02}, {"measurement": "normalized growth", "setting": "locus YNL322C, strain KRE1, stronger effect = lower value", "value": 1.01}, {"measurement": "normalized growth", "setting": "locus YNR030W, strain Alg12, stronger effect = lower value", "value": 1.02}, {"measurement": "normalized growth", "setting": "locus YOL006C, strain TOP1, stronger effect = lower value", "value": 1.04}, {"measurement": "normalized growth", "setting": "locus YPL055C, strain LGE1, stronger effect = lower value", "value": 1.01}, {"measurement": "normalized growth", "setting": "locus YPL241C, strain CIN2, stronger effect = lower value", "value": 0.996}, {"measurement": "normalized growth", "setting": "locus YPR135W, strain CTF4, stronger effect = lower value", "value": 1.08}]}, {"smiles": "Cc1ccc(Sc2ncccc2NS(=O)(=O)c2ccc(Cl)cc2)cc1", "values": [{"measurement": "normalized growth", "setting": "locus YAR019C, strain CDC15, stronger effect = lower value", "value": 0.933}, {"measurement": "normalized growth", "setting": "locus YBL105C, strain PKC1, stronger effect = lower value", "value": 0.924}, {"measurement": "normalized growth", "setting": "locus YBR135W, strain CKS1, stronger effect = lower value", "value": 0.935}, {"measurement": "normalized growth", "setting": "locus YBR136W, strain MEC1, stronger effect = lower value", "value": 0.922}, {"measurement": "normalized growth", "setting": "locus YBR160W, strain CDC28, stronger effect = lower value", "value": 0.934}, {"measurement": "normalized growth", "setting": "locus YDL017W, strain CDC7, stronger effect = lower value", "value": 0.937}, {"measurement": "normalized growth", "setting": "locus YDL028C, strain MPS1, stronger effect = lower value", "value": 0.932}, {"measurement": "normalized growth", "setting": "[1]", "value": 0.947}, {"measurement": "normalized growth", "setting": "locus YDL108W, strain KIN28, stronger effect = lower value", "value": 0.919}, {"measurement": "normalized growth", "setting": "locus YDL132W, strain cdc53, stronger effect = lower value", "value": 0.932}, {"measurement": "normalized growth", "setting": "locus YDL214C, strain PRR2, stronger effect = lower value", "value": 0.852}, {"measurement": "normalized growth", "setting": "locus YDR052C, strain DBF4, stronger effect = lower value", "value": 0.952}, {"measurement": "normalized growth", "setting": "locus YDR054C, strain cdc34, stronger effect = lower value", "value": 0.922}, {"measurement": "normalized growth", "setting": "locus YDR226W, strain ADK1, stronger effect = lower value", "value": 0.938}, {"measurement": "normalized growth", "setting": "locus YDR477W, strain SNF1, stronger effect = lower value", "value": 0.881}, {"measurement": "normalized growth", "setting": "locus YER123W, strain YCK3, stronger effect = lower value", "value": 0.823}, {"measurement": "normalized growth", "setting": "locus YER133W, strain GLC7, stronger effect = lower value", "value": 0.855}, {"measurement": "normalized growth", "setting": "locus YFL009W, strain cdc4, stronger effect = lower value", "value": 0.935}, {"measurement": "normalized growth", "setting": "locus YFL029C, strain CAK1, stronger effect = lower value", "value": 0.931}, {"measurement": "normalized growth", "setting": "locus YFR003C, strain YPI1, stronger effect = lower value", "value": 0.929}, {"measurement": "normalized growth", "setting": "locus YFR019W, strain FAB1, stronger effect = lower value", "value": 0.923}, {"measurement": "normalized growth", "setting": "locus YFR028C, strain CDC14, stronger effect = lower value", "value": 0.926}, {"measurement": "normalized growth", "setting": "locus YGR040W, strain KSS1, stronger effect = lower value", "value": 0.858}, {"measurement": "normalized growth", "setting": "locus YGR052W, strain FMP48, stronger effect = lower value", "value": 0.907}, {"measurement": "normalized growth", "setting": "locus YGR092W, strain DBF2, stronger effect = lower value", "value": 0.826}, {"measurement": "normalized growth", "setting": "[2]", "value": "0.839 (active)"}, {"measurement": "normalized growth", "setting": "locus YHR079C, strain IRE1, stronger effect = lower value", "value": 0.87}, {"measurement": "normalized growth", "setting": "locus YHR082C, strain KSP1, stronger effect = lower value", "value": 0.845}, {"measurement": "normalized growth", "setting": "locus YHR205W, strain SCH9, stronger effect = lower value", "value": 0.852}, {"measurement": "normalized growth", "setting": "locus YIL147C, strain SLN1, stronger effect = lower value", "value": 0.917}, {"measurement": "normalized growth", "setting": "locus YJL095W, strain BCK1, stronger effect = lower value", "value": 0.909}, {"measurement": "normalized growth", "setting": "locus YJL128C, strain PBS2, stronger effect = lower value", "value": 0.88}, {"measurement": "normalized growth", "setting": "locus YJL157C, strain FAR1, stronger effect = lower value", "value": 0.856}, {"measurement": "normalized growth", "setting": "locus YJR016C, strain ILV3, stronger effect = lower value", "value": 0.919}, {"measurement": "normalized growth", "setting": "locus YJR066W, strain TOR1 (second series), stronger effect = lower value", "value": 0.851}, {"measurement": "normalized growth", "setting": "locus YJR066W, strain TOR1, stronger effect = lower value", "value": 0.882}, {"measurement": "normalized growth", "setting": "locus YKL048C, strain ELM1, stronger effect = lower value", "value": 0.888}, {"measurement": "normalized growth", "setting": "locus YKL067W, strain YNK1, stronger effect = lower value", "value": 0.894}, {"measurement": "normalized growth", "setting": "locus YKL101W, strain HSL1, stronger effect = lower value", "value": 0.884}, {"measurement": "normalized growth", "setting": "locus YKL193C, strain SDS22, stronger effect = lower value", "value": 0.932}, {"measurement": "normalized growth", "setting": "locus YKL203C, strain TOR2, stronger effect = lower value", "value": 0.928}, {"measurement": "normalized growth", "setting": "locus YLR113W, strain HOG1, stronger effect = lower value", "value": "0.809 (active)"}, {"measurement": "normalized growth", "setting": "locus YLR133W, strain CKI1, stronger effect = lower value", "value": 0.894}, {"measurement": "normalized growth", "setting": "locus YLR403W, strain SFP1, stronger effect = lower value", "value": 0.861}, {"measurement": "normalized growth", "setting": "locus YML070W, strain DAK1, stronger effect = lower value", "value": 0.849}, {"measurement": "normalized growth", "setting": "locus YMR001C, strain CDC5, stronger effect = lower value", "value": 0.928}, {"measurement": "normalized growth", "setting": "locus YMR205C, strain PFK2 (second series), stronger effect = lower value", "value": 0.888}, {"measurement": "normalized growth", "setting": "locus YMR277W, strain FCP1, stronger effect = lower value", "value": 0.934}, {"measurement": "normalized growth", "setting": "locus YNL006W, strain LST8, stronger effect = lower value", "value": 0.947}, {"measurement": "normalized growth", "setting": "locus YNL020C, strain ARK1, stronger effect = lower value", "value": 0.879}, {"measurement": "normalized growth", "setting": "locus YNL161W, strain CBK1, stronger effect = lower value", "value": 0.929}, {"measurement": "normalized growth", "setting": "locus YNL183C, strain NPR1, stronger effect = lower value", "value": 0.897}, {"measurement": "normalized growth", "setting": "locus YNL207W, strain RIO2, stronger effect = lower value", "value": 0.924}, {"measurement": "normalized growth", "setting": "locus YNL222W, strain SSU72, stronger effect = lower value", "value": 0.933}, {"measurement": "normalized growth", "setting": "locus YNL307C, strain MCK1 (second series), stronger effect = lower value", "value": 0.885}, {"measurement": "normalized growth", "setting": "locus YOL078W, strain AVO1, stronger effect = lower value", "value": 0.94}, {"measurement": "normalized growth", "setting": "locus YOL136C, strain PFK27, stronger effect = lower value", "value": 0.854}, {"measurement": "normalized growth", "setting": "locus YOR061W, strain CKA2, stronger effect = lower value", "value": 0.85}, {"measurement": "normalized growth", "setting": "locus YOR119C, strain RIO1, stronger effect = lower value", "value": 0.912}, {"measurement": "normalized growth", "setting": "locus YOR231W, strain MKK1, stronger effect = lower value", "value": 0.891}, {"measurement": "normalized growth", "setting": "locus YOR329C, strain SCD5, stronger effect = lower value", "value": 0.929}, {"measurement": "normalized growth", "setting": "locus YPL031C, strain PHO85, stronger effect = lower value", "value": 0.866}, {"measurement": "normalized growth", "setting": "locus YPL153C, strain RAD53, stronger effect = lower value", "value": 0.863}, {"measurement": "normalized growth", "setting": "locus YPL204W, strain HRR25, stronger effect = lower value", "value": 0.884}, {"measurement": "normalized growth", "setting": "locus YPL209C, strain IPL1, stronger effect = lower value", "value": 0.934}, {"measurement": "normalized growth", "setting": "locus YPL256C, strain CLN2, stronger effect = lower value", "value": "0.827 (active)"}, {"measurement": "normalized growth", "setting": "locus YPR025C, strain CCL1, stronger effect = lower value", "value": 0.933}, {"measurement": "normalized growth", "setting": "locus YPR106W, strain ISR1, stronger effect = lower value", "value": 0.925}, {"measurement": "normalized growth", "setting": "locus YPR111W, strain DBF20, stronger effect = lower value", "value": 0.924}, {"measurement": "normalized growth", "setting": "strain NNK1, stronger effect = lower value", "value": 0.92}, {"measurement": "normalized growth", "setting": "strain TSCII, stronger effect = lower value", "value": 0.928}]}]}
